Sampled rows, rich in hits. Any-hit rate of the full collection: about 7.3%.
uPA surface inh = inhibitors of cell surface uPA generation; cell surface uPA generation assay, qHTS; Potency, µM (highest dose often 38.3 µM), for the others: at the top dose activity change, negative = inhibition, hits mostly inhibitors; actives 0.31% (n = 330,000); active = well fitted inhibition curve with a large enough effect; inconclusive = small, poorly fitted or top-dose-only effect; inactive = no such curve, though single readings can be large or run the other way; tested in mouse RAW 264.7 cells; also: % is scaled to controls: 0 for no effect and ±100 for the full control effect; nearly all actives have a fitted effect of over 55% in size
Rab9 prom act = activators of Rab9 promoter; actives 2.8% (n = 320,000); Potency, µM (top dose mostly 9.22 µM), without a hit: at the highest dose activation, negative = inhibition, hits mostly activators; Huh7 Rab9 promoter-luciferase reporter, luminescence, 24 h; also: % of control where 0% means no effect; nearly all actives have a fitted effect of over 60% in size
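Cell-based reporter: Huh7 stable for Rab9 promoter-driven luciferase, plated in reduced-serum medium with 10% FBS at 1500 cells/well, compound-treated 24 h at 37 °C, luminescence read after 10 min reagent.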
ELG1 genotoxic = genotoxicity induction in ELG1-luciferase HEK293T cells | HEK293T ELG1-luciferase reporter, luminescence, 16 h | Potency, µM (doses to about 46 µM), inactives show top-dose activity change, positive = activation, actives largely listed as activators | actives 1.3% (n = 330,000) | AID 504466; also: % of control where 0% means no effect; nearly all actives have a fitted effect of over 60% in size
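HEK293T cells expressing luciferase-tagged ELG1 were treated with compound or DMSO for 16 hr at 37°C. Luciferase activity was then read after 30 min with ONE-Glo at room temperature; rising signal flags genetic stress.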
NPC1 promoter act = NPC1 promoter activation. Huh7 NPC1 promoter luciferase reporter, 24 h. Potency, µM (titrated, usually from 9.22 µM), without a hit: at the highest dose activation, hits mostly activators. actives 2.4% (n = 320,000). AID 485313; also: % of control where 0% means no effect; nearly all actives have a fitted effect of over 60% in size
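Huh7 cells stably carrying NPC1 promoter–luciferase, plated in Opti-MEM with 10% FBS for 2 h, were exposed to compound in DMSO for 24 h at 37 °C; luciferase reagent was added for 10 min and luminescence read.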
FLuc counter = firefly luciferase modulation, counter-screen for miR-21 project; P08659; purified FLuc, Km substrates, luminescence inhibition; Potency, µM (titrated, usually from 57.5 µM), for inactives: at the highest dose activity change, negative = inhibition, hits mostly inhibitors; actives 6.9% (n = 360,000);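 also: plate controls were vehicle for no effect and reference inhibitor for full effect; nearly all actives have a fitted effect of over 55% in size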
Target sequence (P08659 whole entry, looked up): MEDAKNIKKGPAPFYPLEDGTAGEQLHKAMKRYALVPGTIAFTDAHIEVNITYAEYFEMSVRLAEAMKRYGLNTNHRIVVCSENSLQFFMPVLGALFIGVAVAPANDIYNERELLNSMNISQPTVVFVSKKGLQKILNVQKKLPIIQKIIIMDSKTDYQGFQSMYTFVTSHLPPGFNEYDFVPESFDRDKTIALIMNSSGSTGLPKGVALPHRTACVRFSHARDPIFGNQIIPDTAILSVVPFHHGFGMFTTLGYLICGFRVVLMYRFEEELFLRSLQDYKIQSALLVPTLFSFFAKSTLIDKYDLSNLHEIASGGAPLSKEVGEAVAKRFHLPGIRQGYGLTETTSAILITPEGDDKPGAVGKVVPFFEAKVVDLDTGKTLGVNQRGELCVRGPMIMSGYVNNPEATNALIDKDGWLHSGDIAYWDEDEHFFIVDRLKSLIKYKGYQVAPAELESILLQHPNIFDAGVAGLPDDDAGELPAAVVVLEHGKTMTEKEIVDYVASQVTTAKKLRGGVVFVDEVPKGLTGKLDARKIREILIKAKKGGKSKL
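Biochemical qHTS of compounds, final roughly 60 µM downward over six points, against 10 nM purified firefly luciferase using Km concentrations of substrates (10 uM D-luciferin, 10 uM ATP) in Tris acetate pH 7.5 buffer; luminescence output.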
SMN2 splice enh = SMN2 splice variant enhancement; Potency, µM (doses to about 46.1 µM), for the others: at the top dose activity change, positive = activation, most hits filed as activators; HEK293 SMN2-luciferase splicing reporter, luminescence, 30-36 h; actives 2.8% (n = 210,000); also: % of control where 0% means no effect; nearly all actives have a fitted effect of over 55% in size
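HEK293 cells carry an SMN2 […]–luciferase reporter in which exon 7 inclusion puts luciferase in frame. Cells were plated 10-12 h before compound addition, then incubated 30-36 h at 37C. ONE-Glo luminescence was read; sodium butyrate at 4.5 mM final served as control.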
Numbers without * were called inactive; ? = inconclusive; . = no result shown; [ ] = another dose, or the depositor's remark. Unless noted, calls follow the shape of the dose curve; as a rule, active = well fitted curve in the direction sought with a large enough effect; inconclusive = small, poorly fitted or top-dose-only effect, or another doubt; inactive = no such curve, though single readings can be large; an effect the other way counts as inactive or inconclusive. Potency is read from the fitted curve at half-maximal effect.

SMILES | uPA surface inh | Rab9 prom act | ELG1 genotoxic | NPC1 promoter act | FLuc counter | SMN2 splice enh
Cc1nc2sccn2c(=O)c1S(=O)(=O)Nc1cc(Cl)ccc1O | . | . | . | . | -1.5% | .
CC1CCC(NC(=O)c2ccc3c(c2)N(Cc2cccc(F)c2)C(=O)c2ccccc2S3)CC1 (configuration not stated) | . | . | . | . | -18.4% | .
Cc1ccc(C(=O)Nn2cnc3ccccc3c2=O)cc1C | 4.1% | 2.51µM* | ? | 3.16µM* | 13.5µM* | .
Cc1cccc(Nc2c3c(nc4ccccc24)CCC3)c1 | -4.1% | -1.0% | -14.9% | 1.1% | 3.6% | .
CC(C)(C)NC(=O)Nc1cccc(Cl)c1Cl | -4.1% | 1.4% | -4.4% | 3.9% | -0.9% | .
Cc1cc(C)nc(SCc2csc(-c3ccccc3)n2)n1 | 4.4% | 1.41µM* | 4.61µM* | 2.51µM* | 3.38µM* | 5.01µM*
CCCCN1CC(c2nc3ccccc3n2CCCCOc2c(C)cccc2C)CC1=O (configuration not stated) | . | . | . | . | -1.5% | .
O=C(/C=C/c1ccc(O)cc1)c1ccc(O)cc1O | 13.4% | 9.7%[46.1 µM] | ? | 16.7%[46.1 µM] | 10.7µM* | 20.0%
COc1ccc(/C=N/NC(=O)c2ccccc2Cl)cc1CSc1nc2ccccc2s1 | . | 1.8% | ? | -17.3% | -1.3% | -43.4%
Clc1ccc(OCCCCSc2ncccn2)cc1 | 5.0% | 6.9% | -2.0% | -3.2% | ? | -17.3%
CCS(=O)(=O)c1c(S(=O)(=O)CC)c2cc(C(C)(C)C)ccn2c1C(=O)c1ccc(F)cc1 | . | . | . | . | 0.6% | .
CCOc1ccc(/C=C(\C#N)c2nc(-c3cc4ccccc4oc3=O)cs2)c(OCC)c1 | . | . | . | . | -6.1% | 7.0%
CN1CCN(C(=O)c2cc(-c3cccc(Cl)c3)on2)CC1 | 0.9% | 6.31µM* | 11.1% | ? | ? | .
O=C(OCc1ccccc1)c1ccc2c(c1)-c1ccccc1C2=O | 0.7% | ? | 10.3µM* | ? | ? | 12.6µM*
O=C(COC(=O)c1c(F)cccc1F)Nc1ccc2c(c1)OCO2 | 4.1% | 0.2% | 1.8% | -1.4% | 6.75µM* | .
Cc1ccc(-n2ncc3c(N4CCN(C)CC4)ncnc32)cc1 | . | . | . | . | 3.01µM* | .
CCCC(C)NC(=O)c1ccc(-c2ccccc2)cc1 (configuration not stated) | . | 1.78µM* | ? | ? | ? | .
O=C(COC(=O)c1ccc(Cl)s1)c1cc2ccccc2o1 | 2.2% | 1.8% | 1.7% | 4.3% | 23.9µM* | 22.2%
O=C(C1CC1)N1CCc2cc(Br)cc(S(=O)(=O)Nc3ccc(C(F)(F)F)cc3)c21 | . | . | . | . | ? | -13.3%
C=CCc1ccc(OCCOCCN(C)C)c(OC)c1 | -0.2% | 0.5% | -4.0% | -2.4% | 0.6% | 3.9%
O=C(NC(=S)Nc1ccccc1Br)C1CCCC1 | 3.1% | 15.1% | ? | ? | 19µM* | .
COc1ccccc1C(=O)NCC(c1cccnc1)N1CCc2ccccc2C1 (configuration not stated) | . | . | . | . | 2.69µM* | .
Cc1ccc(Nc2nc3nonc3[nH]c2=O)cc1C | -7.9% | 26.0% | 6.9% | 18.1% | 12µM* | 12.6%
COC(=O)c1cccc(CSc2nc3ccccc3[nH]2)c1 | ? | ? | ? | 2.51µM* | 7.57µM* | 3.16µM*
CCCCOc1cccc(C(=O)Nc2sc3c(c2C(=O)OCC)CCCC3)c1 | . | . | . | . | -3.1% | -1.8%
SMILES | uPA surface inh | Rab9 prom act | ELG1 genotoxic | NPC1 promoter act | FLuc counter | SMN2 splice enh
COc1ccc(CCNc2ncnc3c2c(C)c(C)n3CCO)cc1OC | -16.0% | -4.5% | -8.7% | -16.0% | ? | .
COC(=O)CC1c2ccccc2C=C(/C=C/c2ccc3c(c2)OCO3)N1C(=O)OC (configuration not stated) | . | . | . | . | . | -10.8%[9.22 µM]
CC(=O)Oc1ccc(C(=O)Nc2ccccc2C(=O)Nc2cccc(C(=O)O)c2)cc1 | -5.1% | 0.8% | 11.7% | 0.4% | 4.26µM* | .
Cc1ccc(OCc2ccc(C(=O)O)o2)c([N+](=O)[O-])c1 | 1.7% | ? | 6.3% | ? | 26.9µM* | ?
CCc1cc2c(=O)oc(-c3ccc(F)cc3)nc2s1 | -25.9% | 11.5% | 1.2% | 2.4% | 4.78µM* | .
CC(C)=CC(=O)OCc1cc([N+](=O)[O-])cc2c1OCOC2 | -4.1% | ? | ? | 10.2% | 23.9µM* | ?
Cc1c(-c2ccc(Cl)cc2)c(=O)oc2ccc(OC(=O)N3CCOCC3)cc12 | . | . | . | . | -6.8% | .
Cc1cccc(C(=O)O/N=C(\c2ccccc2)c2cccnc2)c1 | -0.2% | 3.0% | -1.7% | -0.3% | ? | -15.9%
O=C(NCCO)c1ccc2nc(-c3ccco3)c(-c3ccco3)nc2c1 | 0.9% | 17.8% | -9.1% | 1.0% | 15.1µM* | 1.8%
COc1cccc(N=Cc2c(O)c3ccccc3oc2=O)c1 | 0.5% | 6.1% | -0.2% | 0.2% | 1.9µM* | .
O=C(O)CCC(=O)NNC(=O)c1ccc([N+](=O)[O-])cc1 | -2.0% | -4.0% | -0.2% | 0.2% | -2.1% | .
Cc1ccnc(NC(=O)c2cc([N+](=O)[O-])cc([N+](=O)[O-])c2)c1 | 2.8% | 0.0% | 11.9% | 0.0% | -2.4% | 11.7%
COc1ccc(CSc2nc3ccccc3[nH]2)cc1 | -8.2% | 0.501µM* | ? | 0.398µM* | 1.51µM* | ?
CS(=O)(=O)N(CC(=O)NCCSc1ccccc1)c1cc(C(F)(F)F)ccc1Cl | . | . | . | . | ? | -3.2%
COc1ccccc1-c1nc(SCc2ccccn2)n[nH]1 | 4.3% | ? | ? | ? | ? | 26.7%
CCn1cnc2cc(NC(=O)c3cccs3)ccc21 | -10.3% | 2.24µM* | ? | 3.55µM* | 15.1µM* | 12.6µM*
Cc1ccc(NC(=O)Cn2c(=O)n(Cc3ccco3)c(=O)c3sc4ccccc4c32)cc1C | . | . | . | . | -0.2% | 6.7%
CCOC(=O)c1c(-c2ccccc2)csc1NC(=O)c1cc(-c2ccc(F)cc2)on1 | . | . | . | . | 2.8% | 3.5%
COc1ccc(-c2cn3nc(C)c(C)nc3n2)cc1OC | 4.3% | 2.82µM* | 5.3% | ? | ? | .
O=C(COC(=O)c1ccccc1Br)NC1CCCC1 | 1.0% | 20.9% | ? | 29.4% | 16.9µM* | .
O=C1NC(=O)/C(=C\c2ccc(OCc3cccc(C(=O)O)c3)c(Cl)c2)N1 | 0.2% | 2.24µM* | -3.4% | ? | 0.601µM* | 11.2µM*
CCCCc1ccc(NC(=O)Cn2cnc3c(oc4ccccc43)c2=O)cc1 | . | . | . | . | 4.5% | .
CS(=O)(=O)N1N=C(c2ccccc2)CC1c1cccs1 (configuration not stated) | -0.3% | 3.3% | 1.6% | 15.6% | -3.2% | -3.3%
Cc1ccccc1N1CC(c2nnc(NC(=O)c3ccco3)s2)CC1=O (configuration not stated) | . | . | . | . | -17.9% | .
Cn1cc(-c2nc3ccccc3[nH]2)c2ccccc21 | -0.6% | ? | 6.1% | ? | 4.26µM* | 22.4µM*
C/C(=N\NC(=O)c1ccccc1O)c1ccc(Br)s1 | -7.0% | ? | 4.9% | ? | 3.79µM* | 1.58µM*

Compound activity from PubChem.
